According to PubChem BioAssay AID1159580 (chemical genetic matrix, 2015):
Where “and” joins values, the source holds several entries; their conditions need not be identical. Equal entries are not always repeated. About 2,000 (36%) of roughly 5,500 compounds were called active. Not shown: some 18% with an inconclusive outcome. Cut-off read from the data, not from the text of the source: active = normalized growth mostly below about 0.91 (no sharp cut-off); inconclusive = no clear call, values can overlap the other calls; inactive = mostly above about 0.92. The list shows a part of the results.

Assay: chemical genetic growth profiling, strain panel (AID 1159580);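 note: tested at 20 µM; growth read once vehicle control cultures reached saturation at 30 °C; 1 = growth at the plate median or of vehicle wells; lower values mean less growth of the strain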
Settings: S. cerevisiae deletion strains, growth OD

Measured: normalized growth

CC1=CCc2c(cc3oc(C)cc(=O)c3c2O)OC1
0.892 (active) and 0.959 (inactive): locus YHR030C, strain SLT2, stronger effect = lower value
active: locus YAL013W, strain DEP1, stronger effect = lower value 0.886 | locus YDL074C, strain BRE1, stronger effect = lower value 0.703 | locus YDL192W, strain arf1, stronger effect = lower value 0.901 | locus YDR101C, strain arx1, stronger effect = lower value 0.887 | locus YDR162C, strain NBP2, stronger effect = lower value 0.738 | locus YDR195W, strain ref2 1.2 [resistant] | locus YDR318W, strain mcm21, stronger effect = lower value 0.885 | locus YDR502C, strain sam2, stronger effect = lower value 0.86 | locus YGR078C, strain PAC10, stronger effect = lower value 0.785 | locus YGR135W, strain pre9, stronger effect = lower value 0.802 | locus YGR229C, strain SMI1, stronger effect = lower value 0.679 | locus YGR252W, strain gcn5, stronger effect = lower value 0.741 | locus YHR079C, strain IRE1 (second series), stronger effect = lower value 0.91 | locus YIL066C, strain RNR3, stronger effect = lower value 0.858 | locus YJL187C, strain SWE1 (second series), stronger effect = lower value 0.867 | locus YJR043C, strain POL32, stronger effect = lower value 0.792
inactive: locus YAL021C, strain ccr4, stronger effect = lower value 0.991 | locus YAL026C, strain drs2, stronger effect = lower value 0.964 | locus YAL030W, strain snc1, stronger effect = lower value 0.972 | locus YBL061C, strain skt5, stronger effect = lower value 0.971 | locus YBR009C, strain hhf1, stronger effect = lower value 0.954 | locus YBR021W, strain FUR4, stronger effect = lower value 0.856 | locus YBR023C, strain chs3, stronger effect = lower value 0.977 | locus YBR171W, strain sec66, stronger effect = lower value 0.94 | locus YBR229C, strain ROT2, stronger effect = lower value 0.98 | locus YBR231C, strain swc5, stronger effect = lower value 0.966 | locus YBR279W, strain paf1, stronger effect = lower value 0.982 | locus YCL011C, strain gbp2, stronger effect = lower value 0.929 | locus YCL016C, strain dcc1, stronger effect = lower value 0.982 | locus YCL029C, strain bik1, stronger effect = lower value 0.951 | locus YCL061C, strain MRC1, stronger effect = lower value 0.954 | locus YCL069W, strain vba3, stronger effect = lower value 0.954 | locus YCR088W, strain abp1, stronger effect = lower value 0.961 | locus YDL005C, strain med2, stronger effect = lower value 1 | locus YDL035C, strain GPR1, stronger effect = lower value 0.863 | locus YDL040C, strain nat1, stronger effect = lower value 0.984 | locus YDL101C, strain DUN1, stronger effect = lower value 0.943 | locus YDL134C, strain PPH21, stronger effect = lower value 0.907 | locus YDL185W, strain tfp1, stronger effect = lower value 0.962 | locus YDR001C, strain nth1, stronger effect = lower value 0.949 | locus YDR069C, strain doa4, stronger effect = lower value 0.988 | locus YDR137W, strain rgp1, stronger effect = lower value 0.913 | locus YDR150W, strain NUM1, stronger effect = lower value 0.96 | locus YDR159W, strain sac3, stronger effect = lower value 1.02 | locus YDR297W, strain sur2, stronger effect = lower value 0.968 | locus YDR334W, strain swr1, stronger effect = lower value 0.965 | locus YDR335W, strain msn5, stronger effect = lower value 0.987 | locus YDR388W, stronger effect = lower value 0.957 | locus YDR392W, strain spt3, stronger effect = lower value 0.893 | locus YEL003W, strain gim4, stronger effect = lower value 0.929 | locus YEL037C, strain rad23, stronger effect = lower value 0.96 | locus YEL061C, strain CIN8 (second series), stronger effect = lower value 0.966 | locus YEL061C, strain CIN8, stronger effect = lower value 0.952 | locus YER015W, strain faa2, stronger effect = lower value 0.975 | locus YER016W, strain bim1, stronger effect = lower value 0.985 | locus YER110C, stronger effect = lower value 0.933 | locus YER111C, strain swi4, stronger effect = lower value 0.967 | locus YER155C, strain BEM2 (second series), stronger effect = lower value 0.867 | locus YER155C, strain BEM2, stronger effect = lower value 0.96 | locus YER167W, strain BCK2, stronger effect = lower value 0.924 | locus YFR010W, strain ubp6, stronger effect = lower value 0.953 | locus YGL078C, strain dbp3, stronger effect = lower value 0.944 | locus YGL086W, strain mad1, stronger effect = lower value 0.934 | locus YGL167C, strain pmr1, stronger effect = lower value 0.979 | locus YGL173C, strain kem1, stronger effect = lower value 0.959 | locus YGL227W, strain vid30, stronger effect = lower value 0.964 | locus YGL240W, strain doc1, stronger effect = lower value 0.951 | locus YGL248W, strain PDE1, stronger effect = lower value 0.901 | locus YGL253W, strain hxk2, stronger effect = lower value 0.987 | locus YHR013C, strain ard1, stronger effect = lower value 0.924 | locus YHR027C, strain rpn1, stronger effect = lower value 0.984 | locus YHR079C, strain IRE1, stronger effect = lower value 0.96 | locus YHR094C, strain hxt1, stronger effect = lower value 0.972 | locus YHR129C, strain ARP1, stronger effect = lower value 0.925 | locus YHR142W, strain chs7, stronger effect = lower value 0.888 | locus YHR200W, strain rpn10, stronger effect = lower value 0.921 | locus YIL073C, strain SPO22, stronger effect = lower value 0.909 | locus YIL125W, strain kgd1, stronger effect = lower value 0.964 | locus YIR030C, strain dcg1, stronger effect = lower value 0.969 | locus YJL092W, strain hpr5, stronger effect = lower value 0.956 | locus YJL095W, strain BCK1 (second series), stronger effect = lower value 0.98 | locus YJL115W, strain asf1, stronger effect = lower value 0.973 | locus YJL129C, strain trk1, stronger effect = lower value 0.912 | locus YJL134W, strain LCB3, stronger effect = lower value 0.978 | locus YJL154C, strain vps35, stronger effect = lower value 0.956 | locus YJL164C, strain tpk1, stronger effect = lower value 0.952 | locus YJL166W, strain qcr8, stronger effect = lower value 0.983 | locus YJL168C, strain set2, stronger effect = lower value 0.968 | locus YJR066W, strain TOR1, stronger effect = lower value 0.915
0.756 (active) and 0.945 (inactive): locus YJL095W, strain BCK1, stronger effect = lower value
